# Among all 330,000 compounds or so, about 4,600 (1.4%) were called active. The sample holds actives, similar compounds and a random draw of the others, so the mix is not that of the screen.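 How the source made its calls: active means inhibition of 40% or more at the single tested concentration; inactive means the rest.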
# Experiment: wild-type TIM10 yeast growth inhibition – luminescence, uHTS, counter-screen for tim10-1 yeast inhibitor project, primary screen (AID 463195);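 further: wild-type TIM10 isogenic control strain grown at permissive 25 °C; 0% = DMSO yeast wells and 100% = minimal medium wells without yeast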
# Conditions: S. cerevisiae TIM10 strain growth, BacTiter-Glo luminescence, 24 h; at 10 µM; active compounds read high
row,Structure (SMILES),inhibition
1,CC(Oc1cccc(NC(=O)c2cccs2)c1)C(=O)c1ccccc1 (stereo unspecified),8.87% (inactive)
2,O=C1c2ccccc2C(=O)c2c1cccc2N1CCN(Cc2ccccc2)CC1,41.3% (active)
3,CC(=O)N/C(=C\c1ccc(F)cc1)C(=O)NC(Cc1ccccc1)C(=O)O (stereo unspecified),-0.026% (inactive)
4,Cc1ccc(C(C)C)c(OCc2nnc(SCC(=O)Nc3nccs3)n2C)c1,-14% (inactive)
5,Cc1ccc(C2=N/C(=C\c3ccc(OS(=O)(=O)c4ccc(C)cc4)cc3)C(=O)O2)cc1,-5.54% (inactive)
6,Cc1cc(N2CCCC2)ccc1NC(=O)COc1ccc(Cl)cc1,4.1% (inactive)
7,C/C(=N\Nc1cccc(C(=O)O)c1)c1ccc2c(c1)Nc1ccccc1S2,10.7% (inactive)
8,COc1ccc(S(=O)(=O)NCCc2cc3ccc(C)c(C)c3[nH]c2=O)cc1,5.58% (inactive)
9,O=C(Nc1cccc(-c2nc3ncccc3o2)c1)c1ccco1,12.8% (inactive)
10,O=C(O)Cc1csc(NC(=O)CSc2nnnn2-c2ccc(O)cc2)n1,-3.77% (inactive)
11,COCCCC1CCN(C(=O)C2CCC(=O)N(C3CCCCCC3)C2)CC1 (stereo unspecified),2.49% (inactive)
12,Cc1cccc(/C=N/NC(=O)CNc2cccc3ccccc23)n1,8.82% (inactive)
13,O=C(Nc1ccnc(-c2ccncc2)n1)c1cccs1,5.09% (inactive)
14,O=C(O)c1cccc2c1C(=O)N(C1CCCCC1)C2,17.6% (inactive)
15,Cc1ccc(S(=O)(=O)N(C)CC(=O)NCCc2c[nH]c3ccccc23)cc1,-8.68% (inactive)
16,COc1ccc(N2CCN(C(=O)CCSCc3ccccc3F)CC2)cc1,27.5% (inactive)
17,O=C(N/N=C/c1ccc(Cl)cc1)c1nc2ccc([N+](=O)[O-])cc2c(=O)[nH]1,-0.404% (inactive)
18,CN(c1ccc(O)cc1)c1nc(-c2cccnc2)cs1,-2.92% (inactive)
19,CCc1c(C)[nH]c(=S)c(C#N)c1C,3.94% (inactive)
20,Oc1c(Cl)cc(Cl)cc1/C=N/c1ncn[nH]1,23.9% (inactive)
21,Cc1cc2cc(CNC(=O)c3cccs3)ccc2[nH]1,-0.032% (inactive)
22,CCN1/C(=C\c2ccc3ccccc3[n+]2CC)Sc2cc(C)ccc21,78.3% (active)
23,CC1(c2ccccc2)NC(=O)N(CC(=O)N2CC(=O)Nc3ccccc32)C1=O (stereo unspecified),-7.18% (inactive)

row,Structure (SMILES),inhibition
1,c1ccc(-c2cn3c(n2)CCc2ccc4cccnc4c2-3)cc1,43.3% (active)
2,Cc1ccc(Nc2nc(C)cc(C)c2C(N)=O)cc1,6.89% (inactive)
3,COc1ccc(/C(N)=N/OC(=O)Cc2ccccc2)cc1,21.6% (inactive)
4,Nc1ncnc2c1ncn2[C@@H]1O[C@H](CNS(=O)(=O)c2ccc(-c3ccno3)s2)[C@@H](O)[C@H]1O,-1.72% (inactive)
5,Cc1ccc(NC(=O)Nc2nnc(-c3ccncc3)s2)cc1,5.77% (inactive)
6,O=C(NCc1ccco1)c1cc2sccc2n1Cc1ccc(F)cc1,46.4% (active)
7,Cc1cc(C)c([N+](=O)[O-])cc1-c1ccc(/C=N/NC(=O)c2nonc2N)o1,-9.15% (inactive)
8,CCc1cccc(NC(=O)C2CCCN(S(=O)(=O)c3ccc4[nH]c(=O)ccc4c3)C2)c1 (stereo unspecified),-4.86% (inactive)
9,FC(F)(F)c1cccc(NC(=S)Nc2cccc(Cl)c2)c1,50.8% (active)
10,COc1cc2ccccc2cc1C(=O)Nc1ccc(NC(=O)c2cccs2)cc1,-34.6% (inactive)
11,Cc1ccc(C)c(NC2=NCC(=O)N2c2ccc3c(c2)OCCO3)c1,2.39% (inactive)
12,CN(C(=O)CSc1nnc(N)s1)c1c(N)n(Cc2ccccc2)c(=O)[nH]c1=O,10.2% (inactive)
13,O=C(NCc1cccnc1)c1cn(-c2ccccc2)nc1-c1cccs1,2.96% (inactive)
14,Cc1c(/C=N\NC(=O)c2cc3ccccc3o2)c2ccccc2n1C,8.19% (inactive)
15,CC1CC(C)(C)NC(=S)N1CCC(=O)N1CCN(Cc2ccccc2)CC1 (stereo unspecified),-2.23% (inactive)
16,COc1ccccc1Nc1nc(N)nc(CSC(=S)N2CCOCC2)n1,31.8% (inactive)
17,CC(=O)Nc1ccc(CC#N)cc1,12.5% (inactive)
18,O=C(CN1CCN(C2CCCCC2)CC1)Nc1ccccc1N1CCCCC1,4.11% (inactive)
19,CN(C)CCN(C(=O)C1=COCCO1)c1nc2ccc(Cl)cc2s1,79.4% (active)
20,CSc1ccccc1-c1nnc(-c2ccc(Cl)cc2)o1,8.43% (inactive)
21,Cc1nc(-c2ccc(NC(=O)c3cccs3)cc2)cs1,49.5% (active)
22,COc1ccc(C(=O)N2CCCC(C(=O)c3ccccc3OC)C2)cc1OC (stereo unspecified),1.3% (inactive)
23,Cc1ccccc1OCC(=O)Nc1ccc(N2CCN(C(=O)C(C)C)CC2)c(Cl)c1,65.5% (active)

row,Structure (SMILES),inhibition
1,Oc1ccccc1C1=NN(c2ccccc2)C(c2ccccc2)C1 (stereo unspecified),49% (active)
2,O=C(Nc1nnc(SCc2c(Cl)cccc2Cl)s1)c1cccc([N+](=O)[O-])c1,-29.2% (inactive)
3,CCOc1cc(-c2cc(-c3ccc(OC)cc3)nc(N)c2C#N)ccc1O,34% (inactive)
4,O=C(NCc1ccccc1Cl)C1CCCO1 (stereo unspecified),12.6% (inactive)
5,CCn1nc(C)c(CNC(=O)C2CCC(=O)N(Cc3cccc(F)c3)C2)c1C (stereo unspecified),-0.612% (inactive)
6,O=C(N/N=C\c1cccc(Br)c1)c1ccccc1-n1cccc1,51.9% (active)
7,O=C(CSc1ccc(-c2ccc(Br)cc2)nn1)NCC1CCCO1 (stereo unspecified),15.2% (inactive)
8,Cc1cccc(N(C(=O)c2ccc(CN3CCOCC3)o2)C(C(=O)NC2CCCCC2)c2ccc(F)cc2)c1 (stereo unspecified),-2.65% (inactive)
9,COc1ccccc1/C=C/CN1CCC(CO)(Cc2ccccc2)CC1,-1.7% (inactive)
10,CCOC(=O)c1ccc(N2C(=O)CC(N3CCC(C(=O)OCC)CC3)C2=O)cc1 (stereo unspecified),41.3% (active)
11,O=C1C=CC(=O)N1c1ccc(N2CCCCC2)cc1,73.2% (active)
12,COc1ccc2ccn(C)c2c1,-5.57% (inactive)
13,Cc1cccc(C)c1NC(=O)N1CC(C)OC(C)C1 (stereo unspecified),-0.538% (inactive)
14,CC(C)c1ccc2c(c1)c(SC(C)(C)C)c(CC(C)(C)C(=O)O)n2Cc1ccc(Cl)cc1,3.33% (inactive)
15,CCc1cc(C(N)=O)c(NC(=O)c2ccc(OC)cc2)s1,48.7% (active)
16,CC1CCCCC1NC(=O)/C(C#N)=C/C=C/c1ccccc1[N+](=O)[O-] (stereo unspecified),47.3% (active)
17,Cc1ccc(C)c(OCCC(=O)OCC(=O)N2CCN(c3ccccc3)CC2)c1,5.69% (inactive)
18,O=C(c1ccc2nc(N3CCOCC3)sc2c1)N1CCN(c2ccc(Cl)cc2)CC1,39.5% (inactive)
19,Cc1nc(-c2ccccc2)sc1C(=O)/C=C/N(C)C,7.98% (inactive)
20,Cc1ccc(-c2cn3cc([N+](=O)[O-])ccc3n2)cc1,-29.9% (inactive)
21,COc1ccccc1CNC(=O)CCCNS(=O)(=O)c1cccc2nsnc12,0.215% (inactive)
22,COc1ccc(-c2c(C)cc3oc(=O)cc(-c4ccccc4)c3c2C)cc1C=O,-23.6% (inactive)
23,COc1ccc(-c2cc(C3CCN(c4ncccc4[N+](=O)[O-])CC3)[nH]n2)cc1,33% (inactive)

row,Structure (SMILES),inhibition
1,Cc1ccc(N2C(=O)C3C4C=CC(CC4)C3C2=O)cc1Cl (stereo unspecified),96.9% (active)
2,Nc1ccccc1SC(C[N+](=O)[O-])c1ccccc1 (stereo unspecified),59.3% (active)
3,CCOc1c(OC)cccc1C(=O)NCC1(c2ccccc2)CCCC1,27.6% (inactive)
4,Cc1ccc(NC(=O)CN(C)C(=O)Cn2nnc(-c3ccccc3)n2)cc1,0.534% (inactive)
5,Cc1ccc(-n2cnc3ncnc(-c4ccccc4)c32)cc1,-13% (inactive)
6,COc1cc(/C=N/NC(=O)c2cccnc2)ccc1OC(=O)c1cccc(Br)c1,14.7% (inactive)
7,Cc1ccc(NC(=O)C2CCCN2C(=O)OCc2ccccc2)cc1C (stereo unspecified),-1.12% (inactive)
8,COCCCN1C(=O)c2ccc(C(=O)OCC(=O)NCc3ccccc3OC)cc2C1=O,2.82% (inactive)
9,COc1ccc(CN(C(=O)CSc2nnc(-c3ccc(OC)c(OC)c3)o2)c2ccc(F)cc2)cc1,40.5% (active)
10,CC(C)NS(=O)(=O)c1ccc(CCC(=O)N2CCOCC2)cc1,-1.05% (inactive)
11,CC(=O)c1ccc(N2CCN(C(=O)c3ccc(Cl)c(S(=O)(=O)NC4CC4)c3)CC2)c(F)c1,-5.83% (inactive)
12,Nc1ccc(-c2nnc(-c3ccccc3)o2)cc1,8.79% (inactive)
13,CCN(CC)CCN(C(=O)c1ccc(S(=O)(=O)N2CCOCC2)cc1)c1nc2cc3c(cc2s1)OCCO3,41% (active)
14,CCOC(=O)NC(=O)/C(C#N)=C\c1ccccc1,15.6% (inactive)
15,O=C(Nc1cccc(CCc2ccccn2)c1)c1ccc(Cl)cc1,1.78% (inactive)
16,O=C(NCc1ccco1)c1ccc(Cn2c(=O)c3sccc3n(Cc3ccc(F)cc3)c2=O)cc1,2.56% (inactive)
17,CCOC(=O)/C(C#N)=C\c1c(C)cc(C)c(COC(C)=O)c1C,19% (inactive)
18,O=C(OCC(=O)N(CCc1ccccc1)Cc1ccccc1)c1ccccc1[N+](=O)[O-],6.8% (inactive)
19,CC1CC(C)CN(CCC(=O)Nc2ccc3c(c2)CCC3)C1 (stereo unspecified),-5.01% (inactive)
20,Cc1cc(C)c2c(-c3ccc(F)cc3)c(C#N)c(=O)n(C)c2n1,11.3% (inactive)
21,O=C(COc1ccccc1Cl)Nc1ccccc1C(=O)NC1CC1,4.12% (inactive)
22,CC1(c2ccccc2)CC(C)(C)N(C(=O)c2cc([N+](=O)[O-])cc([N+](=O)[O-])c2)c2ccccc21 (stereo unspecified),-3.92% (inactive)
